According to paper PMC7862700, “An all-to-all approach to the identification of sequence-specific readers for epigenetic DNA modifications on cytosine”:

What was measured:
Assay in all cases: DAPPL (digital affinity profiling via proximity ligation, sequencing); 10 mM Tris-HCl pH 7.5, 50 mM NaCl, 1 mM DTT, 4% glycerol, room temperature, 30 min; GST-TFs on glutathione beads, 16-mer random dsDNA library, 0.1% formaldehyde crosslink after washing; high values mean tight binding
[1] = target: T1, FLI1 (Homo sapiens, UniProt Q01543 1-452); conditions: protein: recombinant; tags: N-terminal GST; dsDNA, one strand shown
T1 sequence: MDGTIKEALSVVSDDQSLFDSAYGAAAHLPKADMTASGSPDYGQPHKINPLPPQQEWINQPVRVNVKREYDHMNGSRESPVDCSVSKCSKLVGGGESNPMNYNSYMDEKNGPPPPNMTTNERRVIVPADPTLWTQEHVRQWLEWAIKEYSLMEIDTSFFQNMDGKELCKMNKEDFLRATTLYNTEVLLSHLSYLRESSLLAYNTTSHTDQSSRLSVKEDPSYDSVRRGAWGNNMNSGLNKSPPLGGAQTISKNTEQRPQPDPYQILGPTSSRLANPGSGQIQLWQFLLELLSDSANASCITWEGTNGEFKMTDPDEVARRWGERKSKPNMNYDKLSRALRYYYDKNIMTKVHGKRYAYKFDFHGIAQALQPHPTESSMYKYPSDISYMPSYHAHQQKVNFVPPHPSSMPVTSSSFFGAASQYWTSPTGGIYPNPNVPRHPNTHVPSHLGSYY
How it was run: (§1)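 GST fusions of human transcription factors were expressed in yeast and captured with glutathione beads. Once given DNA barcodes and pooled alongside a tag-only sample, they were incubated for 30 min at room temperature with 200 nmole of a random double-stranded 16-mer DNA library in Tris/NaCl/DTT/glycerol buffer, then washed, crosslinked (0.1% formaldehyde), proximity-ligated, PCR-amplified and sequenced on an Illumina NextSeq500. The binding signal of each hexamer is its read frequency for a factor divided by its frequency for the tag-only sample.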

[2] = target: T2, ELK1 (Homo sapiens, UniProt P19419 1-428); conditions: protein: recombinant; tags: N-terminal GST; dsDNA, one strand shown
T2 sequence: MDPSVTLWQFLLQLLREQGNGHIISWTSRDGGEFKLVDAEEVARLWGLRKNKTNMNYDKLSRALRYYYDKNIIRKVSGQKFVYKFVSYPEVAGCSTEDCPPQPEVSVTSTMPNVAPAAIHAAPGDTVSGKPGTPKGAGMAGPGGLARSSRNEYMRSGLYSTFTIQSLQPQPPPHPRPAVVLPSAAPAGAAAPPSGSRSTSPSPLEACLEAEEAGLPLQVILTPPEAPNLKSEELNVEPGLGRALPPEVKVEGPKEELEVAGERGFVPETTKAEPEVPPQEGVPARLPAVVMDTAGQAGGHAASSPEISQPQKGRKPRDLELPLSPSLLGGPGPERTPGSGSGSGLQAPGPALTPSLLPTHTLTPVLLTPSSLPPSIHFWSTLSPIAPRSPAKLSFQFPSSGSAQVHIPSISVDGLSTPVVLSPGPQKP
How it was run: as §1

[3] = target: T3, GABPA (Homo sapiens, UniProt Q06546 1-454); conditions: protein: recombinant; tags: N-terminal GST; dsDNA, one strand shown
T3 sequence: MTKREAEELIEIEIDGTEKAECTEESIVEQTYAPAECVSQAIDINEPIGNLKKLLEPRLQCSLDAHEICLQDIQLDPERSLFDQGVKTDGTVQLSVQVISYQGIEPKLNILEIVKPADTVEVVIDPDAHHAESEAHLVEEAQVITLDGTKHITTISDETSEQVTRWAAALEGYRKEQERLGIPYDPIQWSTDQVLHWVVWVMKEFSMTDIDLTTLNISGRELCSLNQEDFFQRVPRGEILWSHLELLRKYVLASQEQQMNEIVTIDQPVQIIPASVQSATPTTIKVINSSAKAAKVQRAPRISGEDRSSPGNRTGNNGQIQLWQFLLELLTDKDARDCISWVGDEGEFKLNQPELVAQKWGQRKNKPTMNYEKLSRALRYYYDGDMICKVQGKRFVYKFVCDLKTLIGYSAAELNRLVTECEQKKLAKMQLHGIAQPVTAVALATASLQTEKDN
How it was run: as §1

[4] = target: T4, ERG (Homo sapiens, UniProt P11308 1-479); conditions: protein: recombinant; tags: N-terminal GST; dsDNA, one strand shown
T4 sequence: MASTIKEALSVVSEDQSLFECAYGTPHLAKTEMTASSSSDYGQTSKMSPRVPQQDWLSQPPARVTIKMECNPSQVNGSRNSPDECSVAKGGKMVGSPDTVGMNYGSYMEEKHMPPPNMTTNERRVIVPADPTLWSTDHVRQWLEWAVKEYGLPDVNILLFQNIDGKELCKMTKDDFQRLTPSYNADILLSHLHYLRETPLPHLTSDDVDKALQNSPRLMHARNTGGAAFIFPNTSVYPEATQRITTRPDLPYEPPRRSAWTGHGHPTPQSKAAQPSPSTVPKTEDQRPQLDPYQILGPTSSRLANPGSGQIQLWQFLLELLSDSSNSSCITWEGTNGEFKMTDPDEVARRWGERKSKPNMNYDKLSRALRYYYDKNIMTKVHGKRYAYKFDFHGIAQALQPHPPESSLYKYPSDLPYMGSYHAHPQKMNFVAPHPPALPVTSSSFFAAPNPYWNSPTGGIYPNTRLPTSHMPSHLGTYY
How it was run: as §1

[5] = target: ELF1 (Homo sapiens, UniProt P32519 1-619); conditions: protein: recombinant; tags: N-terminal GST; dsDNA, one strand shown
ELF1, sequence (P32519 whole entry): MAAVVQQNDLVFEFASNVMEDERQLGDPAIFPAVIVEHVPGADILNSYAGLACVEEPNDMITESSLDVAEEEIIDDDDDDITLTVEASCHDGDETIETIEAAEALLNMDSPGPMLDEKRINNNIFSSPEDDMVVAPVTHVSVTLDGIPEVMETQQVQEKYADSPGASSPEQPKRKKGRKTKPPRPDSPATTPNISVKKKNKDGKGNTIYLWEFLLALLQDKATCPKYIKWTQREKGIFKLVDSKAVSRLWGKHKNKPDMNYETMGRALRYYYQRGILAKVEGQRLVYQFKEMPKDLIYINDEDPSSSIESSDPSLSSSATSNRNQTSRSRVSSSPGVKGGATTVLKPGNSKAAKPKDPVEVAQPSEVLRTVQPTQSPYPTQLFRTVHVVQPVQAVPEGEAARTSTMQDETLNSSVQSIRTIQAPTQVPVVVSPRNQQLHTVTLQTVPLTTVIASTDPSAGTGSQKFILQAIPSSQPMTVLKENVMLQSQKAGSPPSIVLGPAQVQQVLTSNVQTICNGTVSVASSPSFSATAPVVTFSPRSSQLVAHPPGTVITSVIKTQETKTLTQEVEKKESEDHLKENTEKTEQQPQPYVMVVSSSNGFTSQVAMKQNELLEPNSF
How it was run: as §1

[6] = target: T5, EHF (Homo sapiens, UniProt Q9NZC4 1-300); conditions: protein: recombinant; tags: N-terminal GST; dsDNA, one strand shown
T5 sequence: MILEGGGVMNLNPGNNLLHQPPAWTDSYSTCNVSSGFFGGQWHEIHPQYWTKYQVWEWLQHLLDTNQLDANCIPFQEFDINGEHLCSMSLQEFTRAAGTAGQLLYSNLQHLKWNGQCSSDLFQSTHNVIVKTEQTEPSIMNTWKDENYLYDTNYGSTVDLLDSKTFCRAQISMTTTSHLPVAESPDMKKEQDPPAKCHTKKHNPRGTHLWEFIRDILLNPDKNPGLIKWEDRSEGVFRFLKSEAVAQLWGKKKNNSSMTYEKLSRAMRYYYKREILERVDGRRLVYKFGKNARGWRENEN
How it was run: as §1

[7] = target: SPI1 (Homo sapiens, UniProt P17947 1-270); conditions: protein: recombinant; tags: N-terminal GST; dsDNA, one strand shown
How it was run: as §1

[8] = target: SPIB (Homo sapiens, UniProt Q01892 1-262); conditions: protein: recombinant; tags: N-terminal GST; dsDNA, one strand shown
SPIB, sequence (Q01892 whole entry): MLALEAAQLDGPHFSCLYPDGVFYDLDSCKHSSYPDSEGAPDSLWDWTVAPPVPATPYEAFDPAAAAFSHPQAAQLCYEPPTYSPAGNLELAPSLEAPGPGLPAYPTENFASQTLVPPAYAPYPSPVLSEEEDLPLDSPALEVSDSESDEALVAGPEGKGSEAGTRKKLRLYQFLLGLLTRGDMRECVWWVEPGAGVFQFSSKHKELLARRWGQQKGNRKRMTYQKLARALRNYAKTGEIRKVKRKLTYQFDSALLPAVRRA
How it was run: as §1

[9] = target: T6, ELK3 (Homo sapiens, UniProt P41970 1-407); conditions: protein: recombinant; tags: N-terminal GST; dsDNA, one strand shown
T6 sequence: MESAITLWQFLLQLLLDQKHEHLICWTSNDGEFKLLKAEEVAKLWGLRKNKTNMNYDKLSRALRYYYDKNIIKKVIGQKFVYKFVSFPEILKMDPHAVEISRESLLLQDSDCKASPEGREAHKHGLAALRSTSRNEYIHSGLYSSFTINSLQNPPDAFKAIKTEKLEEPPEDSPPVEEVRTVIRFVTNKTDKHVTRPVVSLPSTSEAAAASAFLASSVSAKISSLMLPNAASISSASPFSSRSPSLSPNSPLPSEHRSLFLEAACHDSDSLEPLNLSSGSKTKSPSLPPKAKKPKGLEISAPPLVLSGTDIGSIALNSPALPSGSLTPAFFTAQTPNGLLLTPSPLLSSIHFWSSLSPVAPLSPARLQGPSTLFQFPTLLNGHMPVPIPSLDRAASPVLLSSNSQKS
How it was run: as §1

[10] = target: T7, FEV (Homo sapiens, UniProt Q99581 1-238); conditions: protein: recombinant; tags: N-terminal GST; dsDNA, one strand shown
T7 sequence: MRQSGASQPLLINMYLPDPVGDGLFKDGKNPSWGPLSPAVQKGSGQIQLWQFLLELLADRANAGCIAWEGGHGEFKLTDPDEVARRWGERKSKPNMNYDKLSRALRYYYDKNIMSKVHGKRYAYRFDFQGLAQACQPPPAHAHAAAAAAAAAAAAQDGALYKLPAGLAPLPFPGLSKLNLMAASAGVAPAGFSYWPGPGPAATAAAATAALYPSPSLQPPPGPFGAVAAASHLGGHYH
How it was run: as §1

[11] = target: ETV5 (Homo sapiens, UniProt P41161 1-510); conditions: protein: recombinant; tags: N-terminal GST; dsDNA, one strand shown
ETV5, sequence (P41161 whole entry): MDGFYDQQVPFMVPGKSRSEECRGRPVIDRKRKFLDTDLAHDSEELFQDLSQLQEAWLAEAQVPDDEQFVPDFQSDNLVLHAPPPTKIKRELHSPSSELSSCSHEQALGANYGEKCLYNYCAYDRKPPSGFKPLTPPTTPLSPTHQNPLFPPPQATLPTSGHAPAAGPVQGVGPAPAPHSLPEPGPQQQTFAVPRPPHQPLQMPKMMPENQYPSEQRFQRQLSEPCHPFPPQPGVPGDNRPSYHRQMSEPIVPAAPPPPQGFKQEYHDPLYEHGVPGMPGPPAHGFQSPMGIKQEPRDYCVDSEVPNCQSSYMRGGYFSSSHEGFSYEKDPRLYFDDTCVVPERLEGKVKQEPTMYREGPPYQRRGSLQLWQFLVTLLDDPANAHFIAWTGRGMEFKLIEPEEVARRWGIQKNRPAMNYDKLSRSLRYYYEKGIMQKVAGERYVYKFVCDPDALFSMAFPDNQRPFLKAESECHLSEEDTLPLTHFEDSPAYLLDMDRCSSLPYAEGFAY
How it was run: as §1

[12] = target: HSF1 (Homo sapiens, UniProt Q00613 1-529); conditions: protein: recombinant; tags: N-terminal GST; chain copies: 3; dsDNA, one strand shown
HSF1, sequence (Q00613 whole entry): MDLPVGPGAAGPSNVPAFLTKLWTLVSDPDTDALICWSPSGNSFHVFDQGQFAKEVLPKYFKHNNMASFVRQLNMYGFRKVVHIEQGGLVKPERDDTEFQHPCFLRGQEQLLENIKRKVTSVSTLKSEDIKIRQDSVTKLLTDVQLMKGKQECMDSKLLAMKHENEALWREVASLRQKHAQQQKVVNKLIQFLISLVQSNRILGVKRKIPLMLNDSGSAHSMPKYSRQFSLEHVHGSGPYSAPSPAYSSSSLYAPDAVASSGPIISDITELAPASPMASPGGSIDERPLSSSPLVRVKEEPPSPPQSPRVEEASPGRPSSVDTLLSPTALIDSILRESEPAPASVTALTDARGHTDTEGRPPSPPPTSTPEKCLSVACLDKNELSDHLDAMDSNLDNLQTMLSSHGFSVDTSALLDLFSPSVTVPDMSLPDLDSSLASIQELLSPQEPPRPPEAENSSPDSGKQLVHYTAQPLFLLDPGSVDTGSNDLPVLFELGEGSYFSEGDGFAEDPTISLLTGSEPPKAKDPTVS
How it was run: as §1

[13] = target: T8, SPIC (Homo sapiens, UniProt Q8N5J4 1-248); conditions: protein: recombinant; tags: N-terminal GST; dsDNA, one strand shown
T8 sequence: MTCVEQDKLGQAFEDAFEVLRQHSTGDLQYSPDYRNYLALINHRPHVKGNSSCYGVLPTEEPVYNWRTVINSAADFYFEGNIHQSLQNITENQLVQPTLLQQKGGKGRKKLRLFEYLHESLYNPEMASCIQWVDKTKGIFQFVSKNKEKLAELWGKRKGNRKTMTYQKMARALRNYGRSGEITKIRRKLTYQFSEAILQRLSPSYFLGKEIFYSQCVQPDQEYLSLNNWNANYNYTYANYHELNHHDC
How it was run: as §1

[14] = target: ELF4 (Homo sapiens, UniProt Q99607 1-663); conditions: protein: recombinant; tags: N-terminal GST; dsDNA, one strand shown
ELF4, sequence (Q99607 whole entry): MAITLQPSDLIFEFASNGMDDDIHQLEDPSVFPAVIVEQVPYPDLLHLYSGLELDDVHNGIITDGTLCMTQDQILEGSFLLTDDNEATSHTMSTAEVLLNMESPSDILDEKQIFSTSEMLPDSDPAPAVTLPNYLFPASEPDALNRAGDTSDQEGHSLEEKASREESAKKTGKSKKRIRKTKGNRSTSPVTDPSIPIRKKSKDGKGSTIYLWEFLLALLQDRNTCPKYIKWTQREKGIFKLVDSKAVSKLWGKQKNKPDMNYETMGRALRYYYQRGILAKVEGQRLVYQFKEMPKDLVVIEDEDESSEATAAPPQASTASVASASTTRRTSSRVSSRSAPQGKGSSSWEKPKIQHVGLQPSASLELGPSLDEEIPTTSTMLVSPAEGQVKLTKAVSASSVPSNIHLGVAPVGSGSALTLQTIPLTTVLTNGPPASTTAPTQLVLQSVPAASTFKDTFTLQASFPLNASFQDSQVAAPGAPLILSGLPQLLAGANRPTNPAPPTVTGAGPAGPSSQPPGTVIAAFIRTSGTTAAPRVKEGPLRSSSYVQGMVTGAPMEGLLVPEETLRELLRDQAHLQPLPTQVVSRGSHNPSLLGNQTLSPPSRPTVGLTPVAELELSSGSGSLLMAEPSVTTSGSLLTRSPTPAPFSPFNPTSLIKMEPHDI
How it was run: as §1

[15] = target: T9, ELK4 (Homo sapiens, UniProt P28324-2 1-405); conditions: protein: recombinant; tags: N-terminal GST; dsDNA, one strand shown
T9 sequence: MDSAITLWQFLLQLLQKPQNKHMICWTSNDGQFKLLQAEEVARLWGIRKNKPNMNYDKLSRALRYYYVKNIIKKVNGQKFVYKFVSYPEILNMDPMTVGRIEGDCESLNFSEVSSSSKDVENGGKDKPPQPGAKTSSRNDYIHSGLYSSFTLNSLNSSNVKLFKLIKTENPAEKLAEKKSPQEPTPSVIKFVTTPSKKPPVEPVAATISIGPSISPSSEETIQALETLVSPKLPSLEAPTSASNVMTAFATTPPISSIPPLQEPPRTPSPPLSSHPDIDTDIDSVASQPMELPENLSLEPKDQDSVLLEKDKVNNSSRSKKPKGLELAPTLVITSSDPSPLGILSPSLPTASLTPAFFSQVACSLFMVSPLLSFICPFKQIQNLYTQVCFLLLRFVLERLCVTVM
How it was run: as §1

[16] = target: T10, ETV2 (Homo sapiens, UniProt O00321 1-342); conditions: protein: recombinant; tags: N-terminal GST; dsDNA, one strand shown
T10 sequence: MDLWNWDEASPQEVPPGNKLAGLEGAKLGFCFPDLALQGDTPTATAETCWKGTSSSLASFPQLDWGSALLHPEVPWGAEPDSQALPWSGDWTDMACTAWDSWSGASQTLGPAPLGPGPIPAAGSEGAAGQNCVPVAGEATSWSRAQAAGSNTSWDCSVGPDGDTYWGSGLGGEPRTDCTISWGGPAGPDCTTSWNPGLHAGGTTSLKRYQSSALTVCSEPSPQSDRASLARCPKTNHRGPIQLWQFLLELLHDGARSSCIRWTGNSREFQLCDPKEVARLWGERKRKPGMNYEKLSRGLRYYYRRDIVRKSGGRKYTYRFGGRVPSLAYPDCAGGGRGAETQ
How it was run: as §1

[17] = target: T11, ELF3 (Homo sapiens, UniProt P78545 1-371); conditions: protein: recombinant; tags: N-terminal GST; dsDNA, one strand shown
T11 sequence: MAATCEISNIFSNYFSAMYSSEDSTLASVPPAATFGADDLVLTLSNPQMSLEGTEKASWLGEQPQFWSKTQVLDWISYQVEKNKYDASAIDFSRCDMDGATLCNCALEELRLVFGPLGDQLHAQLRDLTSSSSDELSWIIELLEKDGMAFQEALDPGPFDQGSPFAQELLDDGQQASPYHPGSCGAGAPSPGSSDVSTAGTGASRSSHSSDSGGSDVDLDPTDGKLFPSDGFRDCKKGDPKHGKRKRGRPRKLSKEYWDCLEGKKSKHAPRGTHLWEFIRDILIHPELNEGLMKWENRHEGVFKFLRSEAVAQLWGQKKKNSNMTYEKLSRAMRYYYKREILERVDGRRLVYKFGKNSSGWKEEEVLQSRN
How it was run: as §1

[18] = target: CRX (Homo sapiens, UniProt O43186 1-299); conditions: protein: recombinant; tags: N-terminal GST; dsDNA, one strand shown
CRX, sequence (O43186 whole entry): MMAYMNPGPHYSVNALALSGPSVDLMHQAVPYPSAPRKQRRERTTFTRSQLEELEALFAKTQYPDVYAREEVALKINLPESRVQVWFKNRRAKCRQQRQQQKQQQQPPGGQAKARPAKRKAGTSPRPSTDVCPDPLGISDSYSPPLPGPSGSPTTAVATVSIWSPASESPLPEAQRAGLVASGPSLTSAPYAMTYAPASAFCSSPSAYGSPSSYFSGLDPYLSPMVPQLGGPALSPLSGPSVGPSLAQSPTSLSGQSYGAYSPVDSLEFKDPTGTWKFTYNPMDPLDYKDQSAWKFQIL
How it was run: as §1

[19] = target: ETV1 (Homo sapiens, UniProt P50549 1-477); conditions: protein: recombinant; tags: N-terminal GST; dsDNA, one strand shown
ETV1, sequence (P50549 whole entry): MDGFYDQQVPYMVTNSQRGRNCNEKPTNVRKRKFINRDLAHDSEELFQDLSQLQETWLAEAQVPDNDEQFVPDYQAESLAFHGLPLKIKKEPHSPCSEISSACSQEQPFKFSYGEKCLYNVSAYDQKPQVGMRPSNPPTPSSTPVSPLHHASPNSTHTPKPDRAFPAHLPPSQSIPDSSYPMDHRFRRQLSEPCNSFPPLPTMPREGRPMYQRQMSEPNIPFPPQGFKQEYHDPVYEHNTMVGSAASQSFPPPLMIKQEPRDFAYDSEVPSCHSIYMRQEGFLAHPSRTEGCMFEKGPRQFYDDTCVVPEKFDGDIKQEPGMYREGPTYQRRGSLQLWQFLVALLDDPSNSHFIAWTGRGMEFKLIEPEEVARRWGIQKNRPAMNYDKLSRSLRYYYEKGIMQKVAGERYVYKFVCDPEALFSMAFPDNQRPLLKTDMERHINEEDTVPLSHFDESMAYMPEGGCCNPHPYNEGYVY
How it was run: as §1

## ATCCAC
[1]
  binding signal: 1.23 fold enrichment (6-mer frequency, TF over GST control)
[2]
  binding signal: 1.28 fold enrichment (6-mer frequency, TF over GST control)
[3]
  binding signal: 1.32 fold enrichment (6-mer frequency, TF over GST control)
[4]
  binding signal: 1.22 fold enrichment (6-mer frequency, TF over GST control)
[5]
  binding signal: 1.22 fold enrichment (6-mer frequency, TF over GST control)
[6]
  binding signal: 1.25 fold enrichment (6-mer frequency, TF over GST control)
[7]
  binding signal: 1.15 fold enrichment (6-mer frequency, TF over GST control)
[8]
  binding signal: 1.19 fold enrichment (6-mer frequency, TF over GST control)
[9]
  binding signal: 1.27 fold enrichment (6-mer frequency, TF over GST control)
[10]
  binding signal: 1.14 fold enrichment (6-mer frequency, TF over GST control)
[11]
  binding signal: 1.18 fold enrichment (6-mer frequency, TF over GST control)
[12]
  binding signal: 1.36 fold enrichment (6-mer frequency, TF over GST control)
[13]
  binding signal: 1.24 fold enrichment (6-mer frequency, TF over GST control)
[14]
  binding signal: 1.22 fold enrichment (6-mer frequency, TF over GST control)
[15]
  binding signal: 1.32 fold enrichment (6-mer frequency, TF over GST control)
[16]
  binding signal: 1.23 fold enrichment (6-mer frequency, TF over GST control)
[17]
  binding signal: 1.14 fold enrichment (6-mer frequency, TF over GST control)
[18]
  binding signal: 1.48 fold enrichment (6-mer frequency, TF over GST control)
[19]
  binding signal: 1.2 fold enrichment (6-mer frequency, TF over GST control)
